According to PubChem BioAssay AID1159580 (chemical genetic matrix, 2015):
In all, about 5,500 compounds went through this assay and about 2,000 (36%) were called active. About 18% were inconclusive and are not listed. Cut-off read from the data, not from the text of the source: active = normalized growth mostly below about 0.91 (no sharp cut-off); inconclusive = no clear call, values can overlap the other calls; inactive = mostly above about 0.92. Some of the results follow.

Experiment: chemical genetic growth profiling, strain panel (AID 1159580);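 note: tested at 20 µM; growth read once vehicle control cultures reached saturation at 30 °C; 1 = growth at the plate median or of vehicle wells; lower values mean less growth of the strain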
Conditions: S. cerevisiae deletion strains, growth OD

Measured: normalized growth

CC(=O)O[C@H]1C[C@@H]2CC[C@@H]3[C@H](CC[C@@]4(C)[C@H]3C[C@H]([N+]3(C)CCCCC3)[C@@H]4OC(C)=O)[C@@]2(C)C[C@@H]1[N+]1(C)CCCCC1
inactive: locus YAL040C, strain CLN3, active compounds read low 0.985 | locus YCL061C, strain MRC1 (second series), active compounds read low 0.988 | locus YDR150W, strain NUM1, active compounds read low 0.998 | locus YDR363W, strain ESC2, active compounds read low 0.989 | locus YER002W, strain NOP16, active compounds read low 1 | locus YGR078C, strain PAC10, active compounds read low 0.996 | locus YNL128W, strain TEP1, active compounds read low 1 | locus YNL175C, strain NOP13, active compounds read low 1.03 | locus YNL197C, strain WHI3, active compounds read low 0.998 | locus YNL224C, strain SQS1, active compounds read low 0.984 | locus YNL322C, strain KRE1, active compounds read low 1.01 | locus YOR083W, strain WHI5 (second series), active compounds read low 0.959 | locus YPL055C, strain LGE1, active compounds read low 0.98 | locus YPL241C, strain CIN2, active compounds read low 0.987

CC(=O)O[C@H]1CC2CCC3C(CC[C@@]4(C)C3C[C@H]([N+]3(C)CCCCC3)[C@@H]4OC(C)=O)[C@@]2(C)C[C@@H]1[N+]1(C)CCCCC1 (some centres undefined)
inactive: locus YAL021C, strain ccr4, active compounds read low 1.02 | locus YAL026C, strain drs2, active compounds read low 1.02 | locus YAL030W, strain snc1, active compounds read low 1.02 | locus YBL061C, strain skt5, active compounds read low 1.01 | locus YBR009C, strain hhf1, active compounds read low 1.03 | locus YBR023C, strain chs3, active compounds read low 1.03 | locus YBR171W, strain sec66, active compounds read low 1.04 | locus YBR231C, strain swc5, active compounds read low 1.02 | locus YBR279W, strain paf1, active compounds read low 1.01 | locus YCL011C, strain gbp2, active compounds read low 1.02 | locus YCL016C, strain dcc1, active compounds read low 1.02 | locus YCL061C, strain MRC1, active compounds read low 1.02 | locus YCL069W, strain vba3, active compounds read low 1.01 | locus YCR088W, strain abp1, active compounds read low 1.01 | locus YDL005C, strain med2, active compounds read low 1.02 | locus YDL040C, strain nat1, active compounds read low 1.02 | locus YDR001C, strain nth1, active compounds read low 1.01 | locus YDR069C, strain doa4, active compounds read low 1.02 | locus YDR137W, strain rgp1, active compounds read low 1.04 | locus YDR159W, strain sac3, active compounds read low 1.04 | locus YDR195W, strain ref2 0.978 | locus YDR297W, strain sur2, active compounds read low 1.01 | locus YDR334W, strain swr1, active compounds read low 1.01 | locus YDR335W, strain msn5, active compounds read low 1.02 | locus YDR392W, strain spt3, active compounds read low 0.943 | locus YEL003W, strain gim4, active compounds read low 1.02 | locus YEL037C, strain rad23, active compounds read low 1.02 | locus YEL061C, strain CIN8 (second series), active compounds read low 1.02 | locus YER015W, strain faa2, active compounds read low 1.01 | locus YER016W, strain bim1, active compounds read low 1.02 | locus YER111C, strain swi4, active compounds read low 1.01 | locus YER155C, strain BEM2 (second series), active compounds read low 1.03 | locus YFR010W, strain ubp6, active compounds read low 1.01 | locus YGL167C, strain pmr1, active compounds read low 1.02 | locus YGL173C, strain kem1, active compounds read low 1.03 | locus YGL227W, strain vid30, active compounds read low 1.01 | locus YGL240W, strain doc1, active compounds read low 1.02 | locus YGL253W, strain hxk2, active compounds read low 1.02 | locus YHR013C, strain ard1, active compounds read low 1.01 | locus YHR027C, strain rpn1, active compounds read low 1.01 | locus YHR030C, strain SLT2, active compounds read low 1.04 | locus YHR079C, strain IRE1, active compounds read low 1.03 | locus YHR142W, strain chs7, active compounds read low 1.02 | locus YJL092W, strain hpr5, active compounds read low 1.01 | locus YJL095W, strain BCK1 (second series), active compounds read low 1.02 | locus YJL095W, strain BCK1, active compounds read low 1.02 | locus YJL115W, strain asf1, active compounds read low 1.03 | locus YJL129C, strain trk1, active compounds read low 1.02 | locus YJL154C, strain vps35, active compounds read low 1.01 | locus YJL164C, strain tpk1, active compounds read low 1.01 | locus YJL166W, strain qcr8, active compounds read low 1.02 | locus YJL187C, strain SWE1, active compounds read low 1.02 | locus YJR066W, strain TOR1, active compounds read low 0.979 | locus YKL160W, strain elf1, active compounds read low 1.02 | locus YKR026C, strain gcn3, active compounds read low 1 | locus YKR091W, strain srl3, active compounds read low 1.02 | locus YLL001W, strain dnm1, active compounds read low 1.02 | locus YLL026W, active compounds read low 1.03 | locus YLL041C, strain sdh2, active compounds read low 1.02 | locus YLR027C, strain aat2, active compounds read low 1.02 | locus YLR113W, strain HOG1, active compounds read low 0.988 | locus YLR221C, strain rsa3, active compounds read low 1.01 | locus YLR258W, strain gsy2, active compounds read low 1.02 | locus YLR262C, strain YPT6 (second series), active compounds read low 1.04 | locus YLR320W, strain mms22, active compounds read low 1.01 | locus YLR342W, strain FKS1, active compounds read low 1.03 | locus YLR357W, strain rsc2, active compounds read low 0.991 | locus YLR370C, strain arc18, active compounds read low 1.03 | locus YLR384C, strain iki3, active compounds read low 1.01 | locus YML120C, strain ndi1, active compounds read low 1.01 | locus YMR058W, strain fet3, active compounds read low 1.02 | locus YMR125W, strain sto1, active compounds read low 1.02 | locus YMR129W, active compounds read low 1.02 | locus YMR205C, strain PFK2, active compounds read low 1.02 | locus YMR231W, strain pep5, active compounds read low 1.01 | locus YNL071W, strain lat1, active compounds read low 1.01 | locus YNL183C, strain NPR1, active compounds read low 0.974 | locus YNL209W, strain ssb2, active compounds read low 1.01 | locus YNL248C, strain rpa49, active compounds read low 0.988 | locus YNL322C, strain KRE1 (second series), active compounds read low 1.02 | locus YNR049C, strain mso1, active compounds read low 1.01 | locus YOR001W, strain rrp6, active compounds read low 1.03 | locus YOR070C, strain gyp1, active compounds read low 1.02 | locus YOR080W, strain dia2, active compounds read low 1.03 | locus YOR083W, strain WHI5, active compounds read low 1.02 | locus YOR106W, strain vam3, active compounds read low 1.02 | locus YOR231W, strain MKK1, active compounds read low 1.03 | locus YOR265W, strain rbl2, active compounds read low 1.02 | locus YOR270C, strain vph1, active compounds read low 1.05 | locus YOR290C, strain snf2, active compounds read low 1.02 | locus YPL051W, strain arl3, active compounds read low 1.02 | locus YPL078C, strain atp4, active compounds read low 1.01 | locus YPL106C, strain sse1, active compounds read low 1 | locus YPL240C, strain hsp82, active compounds read low 1.02 | locus YPL256C, strain CLN2, active compounds read low 1.04
